Data reported in PubChem BioAssay.
The source made the active and inactive calls.

Columns and labels:
[1] = compound effects on lung adenocarcinoma cell viability – A549, calcein-AM fluorescence, 48 h, basal, profiling panel (AID 1162); details: higher = more signal
[2] = compound effects on differentiated 3T3-L1 adipocyte viability – cell-based, 3T3-L1 adipocytes, calcein-AM fluorescence, 48 h, basal, profiling panel (AID 1163); details: 3T3-L1 adipocytes viability, higher = more signal
[3] = compound effects on hepatocellular carcinoma cell viability – HepG2, calcein-AM fluorescence, 48 h, basal, profiling panel (AID 1164); details: higher = more signal
[4] = compound effects on multiple myeloma cell viability – MM1S, calcein-AM fluorescence, 48 h, basal, profiling panel (AID 1165); details: higher = more signal;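 further: viability of MM1S multiple myeloma cells under basal unstimulated conditions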
[5] = calcein-AM signal in unstimulated myeloma cells – cell-based, calcein-AM fluorescence, 48 h, PK04 Diversity Set, profiling panel (AID 1166); details: RPMI8226 myeloma viability, higher = more signal;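 further: cells grown under basal conditions without added stimulus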
[6] = JC-1 mitochondrial signal, unstimulated HepG2 cells – cell-based, JC-1 fluorescence, 24 h, 100 nL compound, profiling panel (AID 1167); details: HepG2 mitochondrial potential, higher = more signal
[7] = JC-1 mitochondrial signal, unstimulated adipocytes – cell-based, JC-1 fluorescence, 3T3-L1 adipocytes, 24 h, 100 nL compound, profiling panel (AID 1168); details: JC-1 mitochondrial fluorescence, higher = more signal, called active from +8 up or from −8 down
[8] = JC-1 mitochondrial signal, unstimulated myeloma cells – cell-based, JC-1 fluorescence, RPMI8226, 24 h, 100 nL compound, profiling panel (AID 1169); details: JC-1 mitochondrial potential fluorescence, higher = more signal
[9] = JC-1 mitochondrial signal, unstimulated MM1S myeloma – cell-based, JC-1 fluorescence, 24 h, 100 nL compound, profiling panel (AID 1170); details: MM1S mitochondrial potential, higher = more signal
[10] = resazurin metabolic signal in A549 cells – cell-based, resazurin fluorescence, 24 h, PK04 Diversity Set, profiling panel (AID 1171); details: A549 viability, higher = more signal, called active from +8 up or from −8 down
Further: test concentration not given here.

Structure (SMILES) | z-score [1] | z-score [2] | z-score [3] | z-score [4] | z-score [5] | z-score [6] | z-score [7] | z-score [8] | z-score [9] | z-score [10]
COC(=O)[C@@]1(Cc2ccc(OC)cc2)[C@H]2c3cc(C(=O)N(C)C)n(Cc4cccc5ccccc45)c3C[C@H]2CN1C(=O)c1ccccc1 | -1.62 | 1.26 | -0.0664 | -0.623 | -2.08 | 3.37 | -0.669 (inactive) | -0.127 | -1.41 | -1.92 (inactive)
COC(=O)[C@@]1(Cc2ccc(F)cc2)[C@H]2c3cc(C(=O)N(C)C)n(CC4CC4)c3C[C@H]2CN1C(=O)c1ccccc1 | -0.654 | 0.128 | -0.0517 | -2.21 | -3.32 | 1.41 | -0.708 (inactive) | -0.858 | -1.21 | -1.38 (inactive)
C=CCOC(=O)[C@H]1[C@@H]2C(=O)O[C@@H](c3ccccc3)[C@@H](c3ccccc3)N2[C@@H](c2ccc(OCCOC(=O)[C@@H]3C[C@@H]4C(=O)N[C@@H](CCCC[N+](C)(C)C)C(=O)N4[C@@H]3c3ccc(O)cc3)cc2)[C@]12C(=O)Nc1ccccc12 | 1.23 | 1.53 | -0.265 | -1.07 | 0.95 | -1.37 | 0.396 (inactive) | -0.923 | -0.504 | 1.19 (inactive)
COc1ccc([Si](C)(C)[C@H]2[C@H](CCO)O[C@@]3(C(=O)N(Cc4ccc(N5C(=O)COc6ccccc65)cc4)c4ccccc43)[C@@H]2C)cc1 | -0.525 | 0.0432 | -3.14 | -2.36 | -4.33 | -0.509 | 1.36 (inactive) | -1.07 | -2.12 | -2.35 (inactive)
COCCOC(=O)N1C(=O)[C@@]2(c3cc(C#CC4=CCCCC4)ccc31)[C@H](c1ccc(O)cc1)N1[C@H](c3ccccc3)[C@H](c3ccccc3)OC(=O)[C@H]1[C@@H]2C(N)=O | 0.505 | 0.633 | -0.364 | -2.77 | -4.14 | -2.55 | 0.29 (inactive) | -0.902 | -1.19 | -0.954 (inactive)
COc1ccc(CCN2C(=O)[C@@]3(Cc4ccccc42)c2ccccc2C(=O)N(Cc2ccccc2C(F)(F)F)[C@H]3c2ccc(CO)cc2)cc1 | -0.306 | 0.885 | -0.863 | 0.122 | -1.57 | -0.739 | -0.753 (inactive) | 0.923 | -1.59 | 0.639 (inactive)
C=C(C)C1C(=C)CN([C@H](CO)c2ccccc2)C1=O (stereo not given in full) | -0.488 | 0.783 | -0.764 | 0.0188 | -2.01 | -0.113 | 0.113 (inactive) | -0.175 | -0.761 | 1.02 (inactive)
C#CCNC(=O)[C@H](Cc1ccccc1)NC(=O)CCC(=O)O | -0.281 | -0.405 | 0.0694 | 0.527 | 0.0189 | -0.821 | -0.536 (inactive) | 0.539 | -0.97 | -0.119 (inactive)
